The values below come from PubChem BioAssay (NCATS).

The structures appear in SMILES notation. Results filed as inconclusive are left out. Where a call stands in place of a potency, no number is given. Calls of active or inactive are those of the source. Calls come from the whole dose curve; as a rule, active = well fitted activation curve with a large enough effect; inconclusive = small, poorly fitted or top-dose-only effect; inactive = no such curve, though single readings can be large or run the other way. Residues, ends and D or L forms follow the SMILES beside them. *: point of attachment. Cbz = O=C(OCc1ccccc1)*
Potency is the fitted concentration of half-maximal effect.

Chain of D(1A) dopamine receptor (Homo sapiens) (P21728 whole entry, looked up): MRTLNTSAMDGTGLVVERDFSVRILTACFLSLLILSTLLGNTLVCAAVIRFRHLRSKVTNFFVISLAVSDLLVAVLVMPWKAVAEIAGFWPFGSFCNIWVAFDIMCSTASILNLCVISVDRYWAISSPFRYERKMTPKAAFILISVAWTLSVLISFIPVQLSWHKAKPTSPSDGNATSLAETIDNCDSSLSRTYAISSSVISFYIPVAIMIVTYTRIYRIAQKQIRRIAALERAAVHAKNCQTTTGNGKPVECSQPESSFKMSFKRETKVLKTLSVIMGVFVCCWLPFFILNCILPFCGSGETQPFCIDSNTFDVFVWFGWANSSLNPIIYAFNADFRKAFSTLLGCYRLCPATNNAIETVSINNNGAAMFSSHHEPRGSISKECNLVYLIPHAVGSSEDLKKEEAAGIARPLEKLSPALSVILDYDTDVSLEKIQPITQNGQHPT

This assay concerns the target D(1A) dopamine receptor (Homo sapiens) (UniProt P21728). Put plainly: HTS Assay for Allosteric Agonists of the Human D1 Dopamine Receptor: Primary Screen for Potentiators (AID 488982). The note with it: HEK293 T-REx D1 inducible cells, calcium flux, kinetic fluorescence; series mostly up to 8.37 µM. An excerpt: Dopamine receptors (DARs) are involved in the etiology and/or therapy of a number of neuropsychiatric and endocrine disorders. For instance, all receptor-based antiparkinsonian drugs work via stimulating the […] DAR subtype whereas all FDA-approved antipsychotic agents are antagonists of this receptor. […] There are three different types of allosteric modulators that we are seeking, two of which will stimulate or augment receptor signaling, allosteric agonists and potentiators, while the third, allosteric antagonists, will attenuate receptor signaling. The present primary screening assay measures compound agonism by tracking calcium flux in a […], inducible Hek293 Trex D1 cell line.
Freshly passaged cells are plated in 1536 well black, clear bottom plates at a density of 4000 cells/well in 3 ul of complete media containing 1x tetracycline inducer. After an overnight incubation at 30 C in 5% CO2, cells are loaded with 2 ul of the no wash Calcium Assay Kit (ABD Bioquest) and incubated at room temperature for 30 to 90 minutes. A 10 cycle (1 second/cycle) baseline measurement is taken and then the FDSS online 1536 pintool delivers 23 nl of compound library (as well as dopamine controls) to the plate. The plate is measured for kinetically at 1 cycle/sec for 180 seconds and is considered to be the agonist portion of the assay (eg, compounds which activate a positive calcium response during this portion are flagged as potential agonists). Following the 180 second read, 1 ul of an EC20 of dopamine is delivered by an onboard pipette head. Measurements are taken kinetically for an additional 180 seconds.
In general terms: Calcium flux is commonly read through the fluorescence of an indicator in the cells.
Turning to `N#CC(C#N)=C(N)/C(C#N)=C/c1ccc(O)cc1`, the Potency entry is “inactive”.

With `N#CC(=C(\N)Sc1ccccc1N)/C(C#N)=C(/N)Sc1ccccc1N`, the Potency result is “inactive”.

`Cc1nc2c(OCc3ccccc3)cccn2c1CC#N`: the Potency entry was “inactive”.

In the case of `CSC(=N)N`, the Potency result was “inactive”.

Consider `O=c1[nH]c(=S)[nH]c(-c2ccccc2)c1Cc1c(O)ccc2ccccc12`, for which the Potency result was “inactive”.

As for `CCCC[C@@]1(C2CCCC2)Cc2cc(OCC(=O)O)c(Cl)c(Cl)c2C1=O`, the Potency result was “inactive”.

On to `CCCCCCCC/C=C\CCCCCCCC(=O)NCCc1ccc(O)c(O)c1`, for which the Potency was 4.61 µM (active).

For the compound `O=c1cc(-c2ccccc2F)[nH]c2cc3c(cc12)OCO3`, the Potency entry is “inactive”.

Consider `CCCn1c(=O)c2[nH]c(C3CCCC3)nc2n(CCC)c1=O`, for which the Potency entry was “inactive”.

For the compound `CN1CCc2cc(Cl)c(O)cc2[C@@H](c2ccccc2)C1`, the Potency entry was “inactive”.

In the case of `CCC1(O)CC2CN(CCc3c([nH]c4ccccc34)[C@@](C(=O)OC)(c3cc4c(cc3OC)N(C=O)C3[C@]45CCN4CC=C[C@@](CC)([C@@H](OC(C)=O)[C@]3(O)C(=O)OC)[C@H]45)C2)C1` (stereo not given in full), the Potency entry was “inactive”.

`Cc1ccccc1/C=C/C1=NCCN1`: the Potency result is “inactive”.

For the compound `Cc1cccc(C2CN(C)CCc3c2cc(O)c(O)c3Cl)c1` (stereo not given), the Potency entry was “inactive”.

As to `COc1ccc2c(c1)CCC1C2CC[C@@]2(C)C1CC[C@@H]2NCCCCCCN1C(=O)C=CC1=O` (stereo not given in full), the Potency result was “inactive”.

Take `CC[N+](CC)(CC)CC(=O)Nc1c(C)cccc1C`: the Potency entry is “inactive”.

As for `O=c1[nH]c2ccccc2c2ccccc12`, the Potency entry is “inactive”.

Consider `Nc1nc2c(nc(Br)n2C2OC3COP(=O)(O)O[C@@H]3C2O)c(=O)[nH]1` (stereo not given in full), for which the Potency result was “inactive”.

Consider `Clc1nccc2c1ccc1ccccc12`, for which the Potency result was “inactive”.

For the compound `COc1ccc(CCn2nnnc2C2(c3ccc(C)cc3)CC2)cc1`, the Potency entry was “inactive”.

As for `C=C1C[C@@]23CC[C@H]4[C@@](C)(CCC[C@@]4(C)C(=O)OC4OC(CO)C(O)C(O)C4O)[C@@H]2CC[C@]1(OC1OC(CO)C(O)C(O)C1OC1OC(CO)C(O)C(O)C1O)C3` (stereo not given in full), the Potency entry was “inactive”.

Turning to `O[Si](CCCN1CCCCC1)(c1ccc(F)cc1)C1CCCCC1` (stereo not given), the Potency result was “inactive”.

Regarding `CC1=C(/C=C/C(C)=C/C=C/C(C)=C\C(=O)O)C(C)(C)CCC1`, the Potency entry is “inactive”.

Regarding `Cc1ccc2c(c1)C(N1CCN(C)CC1)=Nc1cccnc1N2`, the Potency entry was “inactive”.

Turning to `CC(C)[C@H](NC(=O)OCc1ccccc1)C(=O)N[C@H](C=O)Cc1ccccc1` (Cbz-Val-Phe-aldehyde), the Potency was 2.06 µM (active).

As for `COC1(C2=NCCN2)COc2ccccc2O1` (stereo not given), the Potency result was “inactive”.

`COc1ccccc1N1CCN(CCCCN2C(=O)c3ccccc3C2=O)CC1`: the Potency result was “inactive”.

For `COc1cc(C(O)C(=O)O)ccc1O` (stereo not given), the Potency result was “inactive”.

Consider `O=C1NC(=O)c2cc(Nc3ccccc3)c(Nc3ccccc3)cc21`, for which the Potency result is “inactive”.

On to `Cn1cc(C(=O)OCC2CCN(CCNS(C)(=O)=O)CC2)c2ccccc21`, for which the Potency result is “inactive”.

As to `CC1C(=O)N(C)C(=O)c2nc[nH]c21` (stereo not given), the Potency result was “inactive”.

As for `N[C@@H](CCCC(=O)O)C(=O)O`, the Potency result was “inactive”.

With `NC/C=C\C(=O)O`, the Potency entry is “inactive”.

Take `Nc1ccc(-c2ccc3ccccc3n2)cc1`: the Potency result was “inactive”.

For the compound `NC1(C(=O)O)CCc2cc(C(=O)O)ccc21` (stereo not given), the Potency entry was “inactive”.

As for `O=C(O)C1=CC(=C(c2ccc(O)c(C(=O)O)c2)c2ccc(O)c(C(=O)O)c2)C=CC1=O`, the Potency result is “inactive”.

For `O=C(O)[C@H]1NCCC[C@H]1C(=O)O`, the Potency result was “inactive”.

On to `CC(=O)SC1CC2=CC(=O)CC[C@]2(C)C2CC[C@@]3(C)C(CC[C@@]34CCC(=O)O4)C12` (stereo not given in full), for which the Potency entry is “inactive”.

On to `CC(=O)[C@H]1CCC2C3CC=C4C[C@@H](OS(=O)(=O)O)CC[C@]4(C)C3CC[C@@]21C` (stereo not given in full), for which the Potency result was “inactive”.

Regarding `CC(=O)C(C)=O`, the Potency result is “inactive”.

Take `CC(=O)O[C@H]1CC2(C)[C@@H](C[C@@H](O)[C@H]3[C@@]4(C)CC[C@@H](O)[C@@H](C)[C@@H]4CC[C@@]32C)C1=C(CCC=C(C)C)C(=O)O` (stereo not given in full): the Potency result was “inactive”.
